Sampled rows, rich in hits. Any-hit rate of the full collection: about 5.5%.
CtBP-E1A blk – qHTS Assay for Inhibitors of the CtBP/E1A Interaction; CtBP / adenovirus E1A interaction (AlphaScreen); activity change, % (test concentration not listed); AlphaScreen GST-E1A/His-CtBP binding, 1536-well; hits give low values; 340,000 tested, 0.49% active; in the data active means activity change below about -65%; inconclusive means mostly about -30% to -63%; further: on the % scale 0 is the no-effect control and ±100 the full control effect
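Protein mix (5X: 125 nM each GST-E1A, His-CtBP) was incubated with pinned compound 2 h at 37 deg C in dark, in 50 mM Tris pH 8.0 buffer with 300 mM NaCl. Glutathione donor and nickel acceptor beads followed; AlphaScreen signal read after 1 h.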
CBFb RUNX1 block – qHTS Assay for Compounds Blocking the Interaction Between CBF-beta and RUNX1 for the Treatment of Acute Myeloid Leukemia; AID 1477, 2009; AlphaScreen CBFb-His/RUNX1-biotin binding, biochemical; Potency, µM (top dose mostly 59.8 µM), for inactives: at the highest dose activity, negative = inhibition, usual class: inhibitors; Runt-related transcription factor 1 (Homo sapiens) + Core-binding factor subunit beta …; 230,000 tested, under 10 active; further: % of control where 0% means no effect
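Interaction loss through any mechanism counts as activity. Pre-formed complex of His-CBF-beta and biotin-RUNX1 (30 nM apiece) is incubated with compound 15 min, then with 50 ng nickel and 50 ng streptavidin beads for 90 min before AlphaScreen detection.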
RORg inh – qHTS for inhibitors of ROR gamma transcriptional activity; Nuclear receptor ROR-gamma (Mus musculus), P51450; Drosophila S2 Gal4-RORgamma UAS-luciferase reporter, 20 h; Potency, µM (doses to about 53.6 µM), for the others: at the top dose activity change, negative = inhibition, actives largely listed as inhibitors; 310,000 tested, 5.4% active; AID 2551, 2010; further: potency means the concentration at half of the fitted maximal effect; on the % scale 0 is the no-effect control and ±100 the full control effect; nearly all actives have a fitted effect of over 60% in size
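In this cell-based reporter format, copper sulfate (700 uM final) drives Gal4–ROR gamma fusion expression from a metallothionein promoter in Drosophila Schneider cells; compounds preincubated 1 hr, reporter read after 20 hr at ambient temperature.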
VP16 counter – VP16 counterscreen qHTS for inhibitors of ROR gamma transcriptional activity; Drosophila S2 Gal4-VP16 UAS-luciferase, luminescence, 20 h; Potency, µM (titrated, usually from 53.6 µM), without a hit: at the top dose activity, negative = inhibition, hits mostly inhibitors; 310,000 tested, 3.5% active;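 further: Gal4-VP16 expression switched on by copper sulfate through the metallothionein promoter; potency means the concentration at half of the fitted maximal effect; on the % scale 0 is the no-effect control and ±100 the full control effect; nearly all actives have a fitted effect of over 50% in size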
Six1-Eya2 inh – qHTS Assay for Inhibitors of the Six1/Eya2 Interaction; AlphaScreen GST-Six1/His-Eya2 binding, biochemical; hits give low values; activity change, % (test concentration not listed); 360,000 tested, 0.56% active; AID 651725, 2012; in the data active means activity change below about -65%; inconclusive means mostly about -30% to -63%; further: on the % scale 0 is the no-effect control and ±100 the full control effect
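Compounds are tested against tagged Six1 and Eya2 proteins bridged by glutathione donor and nickel acceptor beads; after a one-hour incubation at 37 °C without light, AlphaScreen emission is recorded.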
MBNL1 CUG block – qHTS Assay for Inhibitors of MBNL1-poly(CUG) RNA binding; Muscleblind-like protein 1 (Homo sapiens), Q9NR56; TR-FRET MBNL1-His/biotin-(CUG)12 binding, 665/545 ratio; Potency, µM (series often up to 57.5 µM), for the others: at the top dose activity change, negative = inhibition, actives largely listed as inhibitors; 280,000 tested, 0.036% active; AID 2675, 2010; active means well fitted inhibition curve with a large enough effect in the signal ratio, with a control signal flat, not every such curve was filed as active; inconclusive means small, poorly fitted or top-dose-only effect, or effect the other way, or a change in a side signal; inactive means no such curve, though single readings can be large or run the other way; the % refers to the signal ratio; further: potency means the concentration at half of the fitted maximal effect; on the % scale 0 is the no-effect control and ±100 the full control effect
Target sequence (Q9NR56 whole entry, looked up): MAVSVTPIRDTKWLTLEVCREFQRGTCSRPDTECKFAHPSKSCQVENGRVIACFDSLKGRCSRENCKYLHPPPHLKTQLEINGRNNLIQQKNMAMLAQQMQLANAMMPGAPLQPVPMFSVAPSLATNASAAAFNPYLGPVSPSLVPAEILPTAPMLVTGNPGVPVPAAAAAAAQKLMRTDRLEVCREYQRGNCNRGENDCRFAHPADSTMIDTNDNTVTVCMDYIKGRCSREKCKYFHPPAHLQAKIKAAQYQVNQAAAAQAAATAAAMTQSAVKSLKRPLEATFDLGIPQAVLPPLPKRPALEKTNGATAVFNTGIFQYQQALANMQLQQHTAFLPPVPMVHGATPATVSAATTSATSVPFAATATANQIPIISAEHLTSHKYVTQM
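Inhibition of protein-RNA binding appears as loss of TR-FRET between terbium anti-His antibody on MBNL1-His and streptavidin-XL665 on biotin-(CUG)12. Activity is normalized to buffer-only and uninhibited-complex controls.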
* = called active by the depositor; ? = inconclusive; / = no result shown; [ ] = another dose, or the depositor's remark. Unless noted, the call rests on the fitted dose curve; in most records, active means well fitted curve in the direction sought with a large enough effect; inconclusive means small, poorly fitted or top-dose-only effect, or another doubt; inactive means no such curve, though single readings can be large; an effect the other way counts as inactive or inconclusive.

SMILES	CtBP-E1A blk	CBFb RUNX1 block	RORg inh	VP16 counter	Six1-Eya2 inh	MBNL1 CUG block
CN(C(=O)CN1CCC(NC(=O)c2ccccc2Br)CC1)C1CCCCC1	7	/	-28%	16%	-1	0%
CN(C)/C(=N\S(=O)(=O)c1ccc(Cl)cc1)c1ccc(F)cc1	4	/	16%	0%	2	6%
Cc1c(C)c2c(OCC(=O)N3CCC[C@H]3C(=O)O)cc3c(c2oc1=O)CCC(C)(C)O3	?	/	-8%	4%	-85*	?
C=CCNC(=S)N(Cc1ccccc1)Cc1ccc(F)cc1	19	14%	18µM*	-28%	0	-4%
CCn1nc(C)cc1-c1nnc(SCC(=O)Nc2ccccc2)n1CCCOC	-4	23%	-17%	5%	2	4%
O=C(CN1CCOCC1)N/N=C/C(Br)=C\c1ccccc1	-81*	6%	-21%	?	-22	?
Cn1c(SCC(=O)NNC(=O)Nc2ccccc2)nnc1-c1ccccc1	2	9%	-6%	4%	0	16%
S=C(NCCNCc1ccccc1)NC1CCCCC1	/	5%	4µM*	?	/	-4%
O=[N+]([O-])c1ccc(/C=N/n2c(COc3ccccc3)n[nH]c2=S)cc1	-6	-20%	7.1µM*	-26%	-10	?
CC1(C(=O)NS(=O)(=O)c2ccccc2Cl)CCN1C(=O)Cc1cccs1 (stereo unspecified)	8	/	/	/	16	/
Oc1ccc(/C=N/n2cc(-c3ccccc3)[nH]c2=S)cc1	-20	-12%	7.9µM*	0%	-8	?
COc1ccc(OC)c(NC(=O)C2(C)CCN2CCc2ccccc2)c1 (stereo unspecified)	-10	/	/	/	-16	/
O=C(CCCN1C(=O)/C(=C/c2ccccc2Cl)SC1=S)NNC(=O)c1ccc(Cl)cc1Cl	0	19%	0.22µM*	4.5µM*	18	-9%
Cc1cc(C)n(-c2nc(Nc3ccccc3C)nc(-n3nc(C)cc3C)n2)n1	/	-16%	2.8µM*	10µM*	/	-4%
CCN1C(=O)/C(=C/c2ccc(C)s2)NC1=S	-6	-9%	18µM*	?	-5	?
COc1ccc(CCn2c(C)nc3c(c(=O)c4ccccc4n3C)c2=O)cc1	?	0%	-15%	2%	?	-6%
Cc1ccc(NC(=S)N2CCN(Cc3ccccc3)CC2)cc1	1	-3%	7.9µM*	-1%	-6	-14%
NC(=S)N/N=C/c1ccccc1	14	-1%	16µM*	20µM*	2	12%
O=C(CN(Cc1ccc(F)cc1)C(=O)CCC(=O)Nc1nccs1)NCc1ccccc1	-7	/	15%	-1%	13	-2%
Cc1nn2c(N3CCCC3)cc(C(C)C)nc2c1-c1ccccc1	22	11%	14µM*	-2%	10	5%
CC(=O)C(=Nc1ccccc1Cl)NNc1ccc(Cl)cc1	?	0%	?	-19%	-73*	30%
CC(C)=NO[C@@H](C)c1cn([C@H](CO)Cc2ccccc2)nn1	/	3%[13.1 µM]	4%[10 µM]	-5%[10 µM]	/	/
CC(=O)Nc1ccc(NC(=S)NC(=O)c2ccc(-c3ccccc3)cc2)cc1	3	/	/	/	-6	/
NC(=O)c1ccc(N=Cc2ccc([N+](=O)[O-])s2)cc1	?	-19%	?	5.6µM*	?	17%
CN(C)S(=O)(=O)c1cccc(COC(=O)CCNC(=O)c2ccc([N+](=O)[O-])cc2)c1	/	/	/	/	23	/
SMILES	CtBP-E1A blk	CBFb RUNX1 block	RORg inh	VP16 counter	Six1-Eya2 inh	MBNL1 CUG block
O=C(NC(Cc1ccc(F)cc1)C(=O)O)c1ccccc1 (stereo unspecified)	8	3%	-18%	7%	7	-6%
C[C@@H]1CN([C@@H](C)CO)C(=O)c2cccc(NC(=O)C3CCCCC3)c2O[C@@H]1CN(C)Cc1ccc(Cl)c(Cl)c1	-2	/	/	/	-9	/
S=c1nc(NCCc2ccccc2Cl)c2ccccc2[nH]1	-3	/	1.6µM*	6.3µM*	4	-1%
COCc1nnc(NC(=O)CSCc2ccccc2)s1	7	1%	11µM*	-17%	0	8%
COc1ccc(OCCCC(=O)Nc2nc(-c3ccccn3)cs2)cc1	-26	/	10µM*	-28%	-24	34%
FC(F)(F)c1ccccc1NC(=S)Nc1ccccc1	0	/	?	-2%	3	-4%
CCCC[C@H]1COCCS(=O)(=O)N1Cc1ccc(Br)cc1	10	/	4%	3%	2	-6%
COCCNC(=S)NNc1ccccc1[N+](=O)[O-]	-22	-7%	?	11µM*	-6	?
O=C(CSc1ccccn1)N/N=C/C=C/c1ccccc1	/	-8%	?	16µM*	-1	?
CCCCC(=O)N(Cc1ccc2c(c1)OCO2)Cc1nc2ccccc2c(=O)[nH]1	-3	1%	11µM*	-22%	-1	-5%
COc1ccc(CNc2ncnc3ccc(-c4ccc(N(C)C)cc4)cc23)c(OC)c1	/	/	?	-9%	/	/
Cc1ccc(C(=O)NC(=S)Nc2ccc(S(=O)(=O)N(C)c3ccccc3)cc2)cc1	11	1%	7.1µM*	?	0	3%
COc1ccccc1/C=C/C(=O)NC(=S)Nc1ccccn1	/	/	4.5µM*	5.6µM*	-10	14%
COc1ccc(C(=O)Nc2cccnc2Cl)cc1OC	-2	/	-9%	2%	-3	2%
CNC(=S)N(CCc1c(C)[nH]c2ccc(C)cc12)Cc1cccs1	-17	-13%	11µM*	?	-24	-3%

Screening data: PubChem, National Center for Advancing Translational Sciences (NCATS)
